Laboratory results from PubChem BioAssay AID1851 (National Center for Advancing Translational Sciences (NCATS), 2009).
Values joined by “and” are separate entries in the source; they are usually repeats but may differ in a detail not shown here. Equal entries are not always repeated. Hit rate of the full screen: of about 16,000 compounds, about 5,800 (36%) were called active. Not shown: some 23% with an inconclusive outcome. The call rests on the fitted dose curve; in most records, active means well fitted curve in the direction sought with a large enough effect; inconclusive means small, poorly fitted or top-dose-only effect, or effect the other way; inactive means no such curve, though single readings can be large or run the other way. Some of the results follow.

What follows are molecules tested against Cytochrome P450 2C19 (Homo sapiens) (UniProt P33261) (assay: Cytochrome panel assay with activity outcomes). Conditions: recombinant CYP, pro-luciferin dealkylation, luminescence, p450-cyp2c19; series mostly up to 57.1 µM; activity, negative = inhibition: at the top concentration.
On the % scale 0 is the no-effect control and ±100 the full control effect.

Chain of Cytochrome P450 2C19 (Homo sapiens) (P33261 whole entry, looked up): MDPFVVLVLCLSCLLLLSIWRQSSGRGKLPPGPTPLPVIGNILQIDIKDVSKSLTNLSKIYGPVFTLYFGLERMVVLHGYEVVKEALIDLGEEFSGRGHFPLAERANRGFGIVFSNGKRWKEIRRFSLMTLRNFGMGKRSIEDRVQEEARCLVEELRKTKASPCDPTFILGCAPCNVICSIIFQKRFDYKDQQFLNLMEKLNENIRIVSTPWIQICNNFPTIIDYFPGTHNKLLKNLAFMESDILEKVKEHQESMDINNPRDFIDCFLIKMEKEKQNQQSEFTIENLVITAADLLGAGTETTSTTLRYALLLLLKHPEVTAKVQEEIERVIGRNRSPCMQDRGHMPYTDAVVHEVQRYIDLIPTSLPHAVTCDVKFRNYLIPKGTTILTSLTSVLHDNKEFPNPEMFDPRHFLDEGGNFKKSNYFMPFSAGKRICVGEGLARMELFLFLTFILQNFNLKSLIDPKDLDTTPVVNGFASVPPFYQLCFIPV

activity, negative = inhibition, inactive:
COCC(=O)N1CCC2(CC1)CCN(C(=O)Nc1cccc(F)c1)CC2 -28.3%
CCOC(=O)NNC1CC(=O)N(c2ccc(OC)cc2)C1=O (stereo not drawn) 21.8%
CC(=O)Nc1ccc(N2C(=O)CC(c3ccccc3)CC2=O)cc1 0.0834%
CC(C)(C)NC[C@H](O)COc1cccc2c1CCC(=O)N2 1.37% [at 25.6 µM]
C[C@@H]1C(=O)N(C)C(=O)c2nc[nH]c21 18%
CO[C@@H]1COC(=O)C/C=C\[C@@H](C)COC(=O)[C@H](COCc2ccccc2)NC(=O)C/C=C\[C@H]1C -16.4% [at 11.4 µM]
Cc1sc(NC(=O)C2CCCCC2C(=O)O)c(C(N)=O)c1C (stereo not drawn) 7.52%
O=C(O)c1ccccc1C(=O)Nc1nccs1 22.9%
Nc1c2c(nc3ccccc13)CCC[C@H]2O -11.2%
CN(C)c1ccc(O)c2c1C[C@H]1C[C@H]3[C@@H](N(C)C)C(=O)C(C(N)=O)=C(O)[C@]3(O)C(=O)C1=C2O -11.3% [at 25.6 µM]
COc1ccc(Cc2nnc(NC(=O)c3ccc(Cl)c([N+](=O)[O-])c3)s2)cc1 14.1%
Cc1ccccc1-n1nc2c(c1NC(=O)c1ccc(S(=O)(=O)N(C)C)cc1)CSC2 -4.86%
COc1ccc(-c2nc3cnc(Nc4cccc(OC)c4)nc3n(CCC#N)c2=O)cc1 -34.1%
Cc1ccccc1C(=O)NNC(=O)c1ccoc1C -22.2%
Fc1cccc(C2NC(=S)NC3=C2N2CCC3CC2)c1 (stereo not drawn) 7.94%
Cc1c(C2CCN(CCc3ccccc3)CC2)noc1-c1ccc(Cl)cc1 -37.6%
Clc1ccc2c(c1)N=C(N1CCNCC1)c1ccccc1N2 22.9%
Cc1cnc(CNc2ccnc(-c3ccoc3)n2)cn1 -24.7%
CCCN(C/C=C\I)[C@@H]1CCc2cccc(O)c2C1 -26.9%
CCCCN(c1ccccc1)c1ncnc2c1cnn2C -9.3% [at 11.4 µM]
CO[C@H]1COC(=O)C/C=C\[C@H](C)[C@H](OC)COC(=O)[C@@H](C)COC(=O)C/C=C\[C@@H]1C -8.22% [at 11.4 µM] and -6.35% [at 11.4 µM]
C=CCN1CCc2c(cc(O)c(O)c2Cl)[C@H](c2ccccc2)C1 -40.1%
O=C(CCCN1C(=O)C2C3C=CC(C3)C2C1=O)N1CCN(c2ccccc2)CC1 (stereo not drawn) -27%
COc1ccc(Br)c2c1C[C@H](C(=O)O)CC2 39.7% [at 11.4 µM]
CS(=O)(=O)c1ccc(/C=N\NC(N)=S)cc1 -0.291% [at 11.4 µM]
O=C1C[C@@H](O)[C@@H](O)[C@H]2[C@@H]3C(=O)N(C[C@@H]4CCCO4)C(=O)[C@@H]3CC[C@H]12 43.9% [at 11.4 µM] and 16.6% [at 11.4 µM]
O=C(c1cnccn1)N1CCC[C@@]2(CCN(c3ccccn3)C2)C1 7.86%
Cc1cc(C)nc(SCc2nnc(SCC(N)=O)n2Cc2ccco2)n1 -67.7%
O=C(CCc1ccccc1)Nc1ncn[nH]1 -13.6%
COc1cc(OC)c(C(=O)CCCCN2CCC3(CC2)NC(=O)NC3=O)cc1NS(=O)(=O)c1ccc(C(F)(F)F)cc1 25.1%
O=c1[nH][nH]c(C(F)(F)F)c1C=Nc1ccccc1Cl -12.3%
CCOC(=O)Cc1cc(=O)n2[nH]c(C)c(C#N)c2n1 31.1%
Cc1cccc(NC(=S)N2CCC(N(C)CC3CCCO3)CC2)c1C (stereo not drawn) -10.8%
O=C(Nc1cccc(F)c1)N1CC2(CCN(C(=O)c3cc(C(F)(F)F)cc(C(F)(F)F)c3)CC2)C1 -18.1%
Cc1cccc(C)c1NC(=O)N1CCC(N2CCCCC2)CC1 -15.4%
Cc1nn2c(C)nc3sc4c(c3c2nc1=O)CC(C)(C)OC4 -20.1%
Nn1c(SCC(=O)N2CCOCC2)nnc1-c1ccccc1Cl 8.68%
COc1cccc(C(=O)NCCN2CCN(c3ccc(Cl)cc3)CC2)c1 -19%
CCCCN(C)CCCNC(=O)c1ccc(N2CCCC2=O)cc1 15.5%
C[N+](C)(C)CC(=O)O 10.6%
Cc1nn(-c2ccccc2)c(N2CCCCC2)c1/C=N/O -13.2%
CCC(C)NS(=O)(=O)c1ccc(NC(=O)CCC2CCCCC2)cc1 (stereo not drawn) -25%
C[C@@](N)(C(=O)O)c1ccc(S(=O)(=O)O)cc1 -24.8%
CCCCN1CCC(n2c(=O)[nH]c3ccccc32)CC1 26.7%
Cn1c(=O)n(C)c2cc(S(=O)(=O)O)ccc21 -14.7%
CCOc1ccc(-c2nn(-c3ccccc3)cc2/C=C(\C#N)S(=O)(=O)c2ccccc2)cc1C -13.4%
COCC(=O)N1CCC2(CCCN(C(=O)Nc3ccccc3)C2)CC1 3.47%
Cn1c(=O)c2cc(S(=O)(=O)NCCC(=O)NCc3ccccc3Cl)ccc2n(C)c1=O -19.5%
COc1cccc(Nc2ncc3nc(-c4ccc(Cl)cc4)c(=O)n(CCC#N)c3n2)c1 -11.3%
COc1ccccc1CNc1ncncc1-c1ccc(C(=O)N(C)C)cc1 -41.5%
CC(C)NC(=O)N1CC2(CCN(S(=O)(=O)c3ccccc3)CC2)C1 14.7%
CCCc1c(OCCCOc2ccc(OCC(=O)O)cc2)ccc(CC=O)c1O 14%
CCCCN(C)S(=O)(=O)c1ccc(C(=O)Nc2nnc(CSC)o2)cc1 -9.3%
O=C(CN1C(=O)c2ccccc2C1=O)NCC(=O)OCC(=O)c1ccc(Br)cc1 -8.2%

AC50, inactive:
C[N+]1(C)CCC(=C(c2ccccc2)c2ccccc2)CC1

AC50, active:
Cc1c(NCc2cc(Cl)ccc2O)c(=O)n(-c2ccccc2)n1C 5.62 µM
CCCCCCCCSc1nnc(CSc2nc3nc(C)cc(C)n3n2)o1 7.94 µM
CCc1nnc(NC(=O)c2c(C)nn(-c3ccccc3)c2Cl)s1 20 µM
CCOc1cc(C)ccc1OCc1nnc(SCC(=O)c2cccc([N+](=O)[O-])c2)n1C 14.1 µM
COc1ccccc1-c1ccc2ncnc(NCc3ccccc3)c2c1 3.98 µM
COC(=O)c1sccc1NC(=O)c1cc(-c2cc(C)ccc2C)nc2ccccc12 2.51 µM
CCN(CC)c1ccc(NC(=O)c2cccc(F)c2)c(C)c1 15.8 µM
Cc1ccc(N=CC2=C(O)CC(c3ccco3)CC2=O)cc1 (stereo not drawn) 7.94 µM
Cc1ccccc1-c1cc(NCc2cccnc2)ncn1 10 µM
Cc1ccc(-n2nc3c(c2NC(=O)c2cccs2)CSC3)cc1 7.94 µM
O=C(c1cc2sccc2n1Cc1ccccc1)N1CCN(c2nc3ccccc3s2)CC1 2.24 µM
Clc1ccc(CN2CCCN(Cc3ccc(Cl)cc3)C2c2cc3ccccc3c3ccccc23)cc1 0.794 µM
Cc1ccc(CNC(=O)Cn2cncn2)cc1 7.94 µM
Cc1cc(C(=O)N[C@@H](c2ccccc2)[C@]2(C)C[C@H]2[C@@H](C)C(=O)Nc2ccc3ccccc3c2)n(C)n1 10 µM
COC(=O)C/C=C\[C@@H](C)[C@@H](/C=N\O[C@@H](C)c1cc(-c2c(C)cc(C)cc2C)no1)NS(=O)(=O)c1ccc(C)cc1 3.16 µM
CC1=C(C(=O)Nc2ccccc2F)C(c2ccsc2)C2=C(CC(c3ccccc3)CC2=O)N1 (stereo not drawn) 5.01 µM
Cc1cnc(CNc2ncnc3ccc(-c4ccc(N(C)C)cc4)cc23)cn1 15.8 µM
Cc1ccc(S(=O)(=O)NCCn2c(C)cc3ccccc32)cc1 1 µM
O=C1OCCC1Sc1nnc(-c2ccc(O)cc2)o1 (stereo not drawn) 10 µM
Cc1ccc(NC(=S)NCCN2CCOCC2)cc1C 5.01 µM
CC(C)CNC(=O)c1ccc(COc2ccc(Cl)cc2Cl)o1 10 µM
CC(=O)Nc1ccc(S(=O)(=O)NCCc2ccc(F)cc2)cc1 5.01 µM
COc1cccc(CN2C(=O)N(C(C)C)C(N(O)C(=O)NC(C)C)C2(C)C)c1OC (stereo not drawn) 14.1 µM
CC(=O)c1c(C(C)=O)c(C)n(NC(=O)c2ccncc2)c1C 0.2 µM
Cc1[nH]c2ccccc2c1CCNC(=O)c1ccc2c(c1[N+](=O)[O-])C(=O)c1ccccc1C2=O 1.26 µM
CN(C)C(=O)c1ccc(-c2cncnc2NCc2cccnc2)cc1 2.51 µM
Clc1ccccc1-c1nc(NCc2cccs2)c2ccccc2n1 7.94 µM
COc1ccc([N+](=O)[O-])cc1NC(=O)CC(C)c1ccccc1 (stereo not drawn) 3.55 µM
Cc1c(C(=O)Nc2cccc(C(F)(F)F)c2)oc2ccc(S(=O)(=O)N3CCOCC3)cc12 7.94 µM
CCn1c2ccc(Cl)cc2c2nc3ccccc3nc21 14.1 µM
O=C(NC1CCCC1)C(c1ccc(F)cc1)N(Cc1ccc(F)cc1)C(=O)c1ccn[nH]1 (stereo not drawn) 5.01 µM
CCOC(=O)C1=C(C)NC2=C(C(=O)C(C(=O)OCC)C(c3ccc(OC)cc3)C2)C1c1ccccn1 (stereo not drawn) 20 µM
CCOc1cc(NC(=O)C2CCCCC2)c(OCC)cc1NC(=O)c1ccco1 7.94 µM
CN(C)c1ccc(NC(=O)CSc2nc(N)c(C(=O)Nc3ccc(N(C)C)cc3)s2)cc1 11.2 µM
CC(=O)N(/N=C1\Sc2ccccc2C1=O)c1ccccc1C 4.47 µM
O=C(NC(=S)N(Cc1ccccc1)Cc1ccccc1)c1ccccc1F 2.24 µM
Nc1[nH]nc2nc3ccccc3nc12 0.631 µM
Cc1ccc(N(Cc2ccccc2)Cc2ccccc2)cc1 2 µM
Cc1ccc(-c2cc(C(=O)NCc3ccco3)c3ccccc3n2)s1 3.98 µM
COc1ccc(OC)c2[nH]c(=O)c(CCNC(=O)c3ccc(S(=O)(=O)N4CCCC4)cc3)cc12 11.2 µM
COc1ccc(/C=N/NC(=O)CCCOc2ccc(Cl)cc2Cl)cc1[N+](=O)[O-] 1 µM
Cc1ccc(NC2c3ncccc3C(=O)N2Cc2ccc(F)cc2)cc1 (stereo not drawn) 5.01 µM
CC(=C/c1ccccc1)/C=N/n1cnnc1 0.355 µM
